Laboratory results reported in a collection of fitness landscapes (doi:10.1126/science.1257360).
The full ranking holds about 140,000 sequences; the median of “enrichment ratio after two sorts for PhoP signalling” is about 0, and the highest 2% start at about 11. Only a selection was taken, and the highest values are over-represented in it overall.

B1: PhoQ; a variant is named by its letters at X, in order, P23837 (parent)
chain: MKKLLRLFFPLSLRVRFLLATAAVVLVLSLAYGMVALIGYSVSFDKTTFRLLRGESNLFYTLAKWENNKLHVELPENIDKQSPTMTLIYDENGQLLWAQRDVPWLMKMIQPDWLKSNGFHEIEADVNDTSLLLSGDHSIQQQLQEVREDDDDAEMTHSVAVNVYPATSRMPKLTIVVVDTIPVELKSSYMVWSWFIYVLSANLLLVIPLLWVAAWWSLRPIEALAKEVRELEEHNRELLNPATTRELTSLVRNLNRLLKSERERYDKYRTTLTDLTHSLKTPLXXLQXXLRSLRSEKMSVSDAEPVMLEQISRISQQIGYYLHRASMRGGTLLSRELHPVAPLLDNLTSALNKVYQRKGVNISLDISPEISFVGEQNDFVEVMGNVLDNACKYCLEFVEISARQTDEHLYIVVEDDGPGIPLSKREVIFDRGQRVDTLRPGQGVGLAVAREITEQYEGKIVAGESMLGGARMEVIFGRQHSAPKDE

Variants of: B1
Assay: enrichment ratio after two sorts for PhoP signalling (ratio (wild type AVST 3.29)); higher = more functional
Settings: with PhoP (E. coli)

Question: For KINI, which enrichment ratio is on record?
Answer: ≤ 0.25

Question: SEPT was tested. Which enrichment ratio did it give?
Answer: ≤ 0.25

Question: NNGF was tested. Which enrichment ratio did it give?
Answer: ≤ 0.25

Question: With LQLD as the variant, how does the enrichment ratio read?
Answer: ≤ 0.25

Question: How did the enrichment ratio turn out when NKMF was run?
Answer: ≤ 0.25

Question: Which enrichment ratio does the source give for QAHK here?
Answer: ≤ 0.25

Question: KANF was tested. Which enrichment ratio did it give?
Answer: ≤ 0.25

Question: Which enrichment ratio does the source give for QAQF here?
Answer: ≤ 0.25

Question: With NQNF as the variant, how does the enrichment ratio read?
Answer: ≤ 0.25

Question: For YAHM, which enrichment ratio is on record?
Answer: ≤ 0.25

Question: How did the enrichment ratio turn out when QANF was run?
Answer: 21

Question: How did the enrichment ratio turn out when NANF was run?
Answer: ≤ 0.25

Question: For QAHF, which enrichment ratio is on record?
Answer: 15.5

Question: QLNF was tested. Which enrichment ratio did it give?
Answer: ≤ 0.25

Question: QQNF was tested. Which enrichment ratio did it give?
Answer: 16.3

Question: Which enrichment ratio does the source give for QAHM here?
Answer: 22.3

Question: For QDHM, which enrichment ratio is on record?
Answer: ≤ 0.25

Question: Which enrichment ratio does the source give for HNRG here?
Answer: ≤ 0.25

Question: How did the enrichment ratio turn out when WPAL was run?
Answer: ≤ 0.25

Question: GSVC was tested. Which enrichment ratio did it give?
Answer: ≤ 0.25

Question: Which enrichment ratio does the source give for LGSN here?
Answer: ≤ 0.25

Question: For MHVR, which enrichment ratio is on record?
Answer: ≤ 0.25

Question: Which enrichment ratio does the source give for WLSV here?
Answer: ≤ 0.25

Question: WRAR was tested. Which enrichment ratio did it give?
Answer: ≤ 0.25

Question: Which enrichment ratio does the source give for KRNR here?
Answer: ≤ 0.25

Question: For ECFS, which enrichment ratio is on record?
Answer: ≤ 0.25

Question: Which enrichment ratio does the source give for SLNF here?
Answer: 1.82

Question: With AINF as the variant, how does the enrichment ratio read?
Answer: 1.66

Question: STNF was tested. Which enrichment ratio did it give?
Answer: 12.6

Question: Which enrichment ratio does the source give for CTNF here?
Answer: ≤ 0.25

Question: For ANNF, which enrichment ratio is on record?
Answer: 12.9

Question: How did the enrichment ratio turn out when YTNF was run?
Answer: ≤ 0.25

Question: With GTNF as the variant, how does the enrichment ratio read?
Answer: ≤ 0.25

Question: SCNF was tested. Which enrichment ratio did it give?
Answer: 14.3

Question: How did the enrichment ratio turn out when AHNF was run?
Answer: 9.49

Question: With TTNF as the variant, how does the enrichment ratio read?
Answer: 6.07

Question: With KYNF as the variant, how does the enrichment ratio read?
Answer: ≤ 0.25

Question: Which enrichment ratio does the source give for ATNF here?
Answer: 20.9

Question: For PREH, which enrichment ratio is on record?
Answer: ≤ 0.25

Question: How did the enrichment ratio turn out when GASC was run?
Answer: ≤ 0.25

Question: With FFHE as the variant, how does the enrichment ratio read?
Answer: ≤ 0.25

Question: For DQPT, which enrichment ratio is on record?
Answer: ≤ 0.25

Question: For LMDV, which enrichment ratio is on record?
Answer: ≤ 0.25

Question: FSAH was tested. Which enrichment ratio did it give?
Answer: 0.363

Question: Which enrichment ratio does the source give for SQND here?
Answer: ≤ 0.25

Question: With IRPQ as the variant, how does the enrichment ratio read?
Answer: ≤ 0.25

Question: For YYNE, which enrichment ratio is on record?
Answer: ≤ 0.25

Question: With GEGM as the variant, how does the enrichment ratio read?
Answer: ≤ 0.25

Question: For GEVA, which enrichment ratio is on record?
Answer: ≤ 0.25

Question: For GEVY, which enrichment ratio is on record?
Answer: 15.9

Question: Which enrichment ratio does the source give for GEVG here?
Answer: 8.67

Question: How did the enrichment ratio turn out when GEYY was run?
Answer: ≤ 0.25

Question: For GEVM, which enrichment ratio is on record?
Answer: 13.6

Question: With ISQH as the variant, how does the enrichment ratio read?
Answer: ≤ 0.25

Question: How did the enrichment ratio turn out when HWRW was run?
Answer: ≤ 0.25

Question: For LGRG, which enrichment ratio is on record?
Answer: ≤ 0.25

Question: For HLTF, which enrichment ratio is on record?
Answer: ≤ 0.25

Question: With LNAM as the variant, how does the enrichment ratio read?
Answer: ≤ 0.25

Question: For GMGM, which enrichment ratio is on record?
Answer: ≤ 0.25

Question: For TNCK, which enrichment ratio is on record?
Answer: ≤ 0.25

Question: With TNAM as the variant, how does the enrichment ratio read?
Answer: 15.7

Question: For MNAM, which enrichment ratio is on record?
Answer: 1.4

Question: GMAM was tested. Which enrichment ratio did it give?
Answer: 24.3

Question: GIMD was tested. Which enrichment ratio did it give?
Answer: ≤ 0.25

Question: For GIAM, which enrichment ratio is on record?
Answer: 33.4

Question: NNAM was tested. Which enrichment ratio did it give?
Answer: ≤ 0.25

Question: With GIRM as the variant, how does the enrichment ratio read?
Answer: ≤ 0.25

Question: Which enrichment ratio does the source give for GNAM here?
Answer: 35.8

Question: Which enrichment ratio does the source give for GMTM here?
Answer: ≤ 0.25

Question: With RPAK as the variant, how does the enrichment ratio read?
Answer: ≤ 0.25

Question: YHSF was tested. Which enrichment ratio did it give?
Answer: ≤ 0.25

Question: QLDG was tested. Which enrichment ratio did it give?
Answer: ≤ 0.25

Question: For PCCG, which enrichment ratio is on record?
Answer: ≤ 0.25

Question: How did the enrichment ratio turn out when DCDI was run?
Answer: ≤ 0.25

Question: How did the enrichment ratio turn out when YLVR was run?
Answer: ≤ 0.25

Question: For QLDF, which enrichment ratio is on record?
Answer: ≤ 0.25

Question: For IHCL, which enrichment ratio is on record?
Answer: ≤ 0.25

Question: How did the enrichment ratio turn out when FHCR was run?
Answer: ≤ 0.25

Question: Which enrichment ratio does the source give for VVAM here?
Answer: ≤ 0.25

Question: With LQPE as the variant, how does the enrichment ratio read?
Answer: ≤ 0.25

Question: How did the enrichment ratio turn out when YRAY was run?
Answer: ≤ 0.25

Question: Which enrichment ratio does the source give for SGLI here?
Answer: 16.2

Question: For SGLA, which enrichment ratio is on record?
Answer: 8.41

Question: Which enrichment ratio does the source give for SGDK here?
Answer: ≤ 0.25

Question: Which enrichment ratio does the source give for SGLT here?
Answer: 12.3

Question: Which enrichment ratio does the source give for SGNT here?
Answer: ≤ 0.25

Question: With SGDN as the variant, how does the enrichment ratio read?
Answer: ≤ 0.25

Question: How did the enrichment ratio turn out when KDVP was run?
Answer: ≤ 0.25

Question: RAKD was tested. Which enrichment ratio did it give?
Answer: ≤ 0.25

Question: How did the enrichment ratio turn out when KKSI was run?
Answer: ≤ 0.25

Question: For ARSI, which enrichment ratio is on record?
Answer: ≤ 0.25

Question: Which enrichment ratio does the source give for AISW here?
Answer: 11.4

Question: How did the enrichment ratio turn out when WISW was run?
Answer: ≤ 0.25

Question: How did the enrichment ratio turn out when TISR was run?
Answer: 6.92

Question: With AQSI as the variant, how does the enrichment ratio read?
Answer: 18.6

Question: HKSI was tested. Which enrichment ratio did it give?
Answer: ≤ 0.25

Question: Which enrichment ratio does the source give for TISK here?
Answer: 3.65

Question: How did the enrichment ratio turn out when TISI was run?
Answer: 16.9

Question: Which enrichment ratio does the source give for ADSW here?
Answer: ≤ 0.25

Question: Which enrichment ratio does the source give for TKSI here?
Answer: 14.9

Question: Which enrichment ratio does the source give for AQRK here?
Answer: ≤ 0.25

Question: For SLDN, which enrichment ratio is on record?
Answer: ≤ 0.25

Question: How did the enrichment ratio turn out when QVPH was run?
Answer: ≤ 0.25

Question: For WSQP, which enrichment ratio is on record?
Answer: ≤ 0.25

Question: Which enrichment ratio does the source give for DYLR here?
Answer: ≤ 0.25

Question: With WNLT as the variant, how does the enrichment ratio read?
Answer: ≤ 0.25

Question: RHIF was tested. Which enrichment ratio did it give?
Answer: ≤ 0.25

Question: For HCDL, which enrichment ratio is on record?
Answer: ≤ 0.25

Question: With WISI as the variant, how does the enrichment ratio read?
Answer: ≤ 0.25

Question: Which enrichment ratio does the source give for AISI here?
Answer: 22

Question: AKDH was tested. Which enrichment ratio did it give?
Answer: ≤ 0.25

Question: Which enrichment ratio does the source give for ADSI here?
Answer: ≤ 0.25

Question: With AHSI as the variant, how does the enrichment ratio read?
Answer: ≤ 0.25

Question: AKSI was tested. Which enrichment ratio did it give?
Answer: 22.7

Question: With ENLY as the variant, how does the enrichment ratio read?
Answer: ≤ 0.25

Question: Which enrichment ratio does the source give for RIVL here?
Answer: ≤ 0.25

Question: YQAH was tested. Which enrichment ratio did it give?
Answer: ≤ 0.25

Question: TFMT was tested. Which enrichment ratio did it give?
Answer: ≤ 0.25

Question: With GVLI as the variant, how does the enrichment ratio read?
Answer: 15.6

Question: HGCS was tested. Which enrichment ratio did it give?
Answer: ≤ 0.25

Question: How did the enrichment ratio turn out when HGCI was run?
Answer: 17.9

Question: How did the enrichment ratio turn out when HGLI was run?
Answer: 13.3

Question: HGCK was tested. Which enrichment ratio did it give?
Answer: ≤ 0.25

Question: With GILI as the variant, how does the enrichment ratio read?
Answer: 8.37

Question: How did the enrichment ratio turn out when GVLA was run?
Answer: 4.95

Question: NVLI was tested. Which enrichment ratio did it give?
Answer: ≤ 0.25

Question: How did the enrichment ratio turn out when LNLI was run?
Answer: ≤ 0.25

Question: Which enrichment ratio does the source give for HYLI here?
Answer: ≤ 0.25

Question: HGDK was tested. Which enrichment ratio did it give?
Answer: ≤ 0.25

Question: For GNLI, which enrichment ratio is on record?
Answer: 15.8

Question: How did the enrichment ratio turn out when LTRF was run?
Answer: ≤ 0.25

Question: Which enrichment ratio does the source give for QPSN here?
Answer: ≤ 0.25

Question: PTQL was tested. Which enrichment ratio did it give?
Answer: ≤ 0.25

Question: YSHY was tested. Which enrichment ratio did it give?
Answer: ≤ 0.25

Question: CFLI was tested. Which enrichment ratio did it give?
Answer: ≤ 0.25

Question: How did the enrichment ratio turn out when CNLI was run?
Answer: 12.7

Question: For FFLI, which enrichment ratio is on record?
Answer: ≤ 0.25

Question: With TGLI as the variant, how does the enrichment ratio read?
Answer: 12.2

Question: For WGLT, which enrichment ratio is on record?
Answer: ≤ 0.25

Question: QGLI was tested. Which enrichment ratio did it give?
Answer: 13.3

Question: With NGLI as the variant, how does the enrichment ratio read?
Answer: 2.73

Question: With QGDK as the variant, how does the enrichment ratio read?
Answer: ≤ 0.25

Question: For WGLI, which enrichment ratio is on record?
Answer: 13.6

Question: For WGLA, which enrichment ratio is on record?
Answer: ≤ 0.25

Question: Which enrichment ratio does the source give for RGLI here?
Answer: ≤ 0.25

Question: Which enrichment ratio does the source give for CNHF here?
Answer: ≤ 0.25

Question: How did the enrichment ratio turn out when VTWM was run?
Answer: ≤ 0.25

Question: How did the enrichment ratio turn out when QDLV was run?
Answer: ≤ 0.25

Question: WQPN was tested. Which enrichment ratio did it give?
Answer: ≤ 0.25

Question: For FGKS, which enrichment ratio is on record?
Answer: ≤ 0.25

Question: Which enrichment ratio does the source give for MGDK here?
Answer: ≤ 0.25

Question: MKLI was tested. Which enrichment ratio did it give?
Answer: 3.78

Question: Which enrichment ratio does the source give for MGLI here?
Answer: 14.4

Question: YHLI was tested. Which enrichment ratio did it give?
Answer: ≤ 0.25

Question: TKLI was tested. Which enrichment ratio did it give?
Answer: 13
